# Measurements from PubChem BioAssay (NCI).
# About 83,000 compounds went through this panel and 20% of them were active in at least one assay; those are over-represented in the sample as a whole.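 Testing used 96-well plates and a 48-hour single-concentration exposure. Example: -40 means 40% of the starting cells died.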 Active and inactive are the calls of the source. The calls were made as follows: active = growth percent below 10; inactive = the rest.
# Test system: SF-268 CNS
# Experiment: NCI-60 one-dose screen, 48 h (100 = growth as untreated, 0 = no growth, -100 = all killed)
# Conditions: 10 µM
row,Compound,growth
1,COc1cc2cc(C(=O)N3C[C@@H](CCl)c4c3cc(OC(=O)N3CCN(C)[C@@H]5CSSC[C@H]53)c3ccccc43)[nH]c2c(OC)c1OC,2.46% (active)
2,CC1=C(CCC=O)C2=C(C)C3(CC3)[C@@](C)(O)C(=O)C2=C1,6.81% (active)
3,COC(=O)C[C@](O)(CCC(C)C)C(=O)O[C@@H]1C(OC)=C[C@]23CCCN2CCc2cc4c(cc2[C@H]13)OCO4,-21.3% (active)
4,O=C(/C=C/c1ccc(Cl)cc1)c1nc2ccccc2n1Cc1ccc(F)cc1,39.9% (inactive)
5,CC[C@]12C=CCN3CC[C@@]4(c5ccc(OC)cc5N(C)[C@H]4[C@@](O)(C(=O)OC)[C@@H]1OC(=O)CCC[P+](C1CCCCC1)(C1CCCCC1)C1CCCCC1)[C@@H]32,-54.1% (active)
6,CC1=C2C(=C[C@@](C)(COP(=O)(Oc3ccccc3)Oc3ccccc3)[C@@H]2O)C(=O)[C@@](C)(O)C12CC2,-74.3% (active)
7,CC(=O)Oc1ccccc1C(=O)NC([Se])=NC1CCCCC1,66.1% (inactive)
8,CCOP(=O)(CC(F)(F)C(F)(F)F)OCC,80.4% (inactive)
9,CC(C)C[C@H](NC(=O)CNC(=O)C[C@H]1O[C@@H]2OC3(C)CC[C@H]4[C@H](C)CC[C@@H]([C@H]1C)[C@@]24OO3)B(O)O,17.4% (inactive)
10,C[C@H]1[C@@H](Oc2ccc(-c3cn(-c4ccnc5cc(Cl)ccc45)nn3)cc2)O[C@@H]2OC3(C)CC[C@H]4[C@H](C)CC[C@@H]1[C@@]24OO3,46.3% (inactive)
11,C[C@H]1[C@H](OC(=O)CCC(=O)N(CCCc2cn(-c3ccc([N+](=O)[O-])cc3)nn2)CCNc2ccnc3cc(Cl)ccc23)O[C@@H]2OC3(C)CC[C@H]4[C@H](C)CC[C@@H]1[C@@]24OO3,59.5% (inactive)
12,COc1cc2cc(C(=O)N3C[C@@H](CCl)c4c3cc(OC(=O)N3CCN(C)[C@@H]5CSSC[C@@H]53)c3ccccc43)[nH]c2c(OC)c1OC,-17.8% (active)
13,COc1cc2cc(C(=O)N3C[C@@H](CCl)c4c3cc(OC(=O)N3CCN(C(=O)CCC(=O)N5CCN(C)CC5)[C@@H]5CSSC[C@@H]53)c3ccccc43)[nH]c2c(OC)c1OC,-28.4% (active)
14,COC(=O)c1ccc(-n2cc(CCCN(CCNc3ccnc4cc(Cl)ccc34)C(=O)CCC(=O)O[C@@H]3O[C@@H]4OC5(C)CC[C@H]6[C@H](C)CC[C@@H]([C@H]3C)[C@@]46OO5)nn2)cc1,59.2% (inactive)
15,O=C([Se]C1C=CCCC1)c1ccc(C(=O)[Se]C2C=CCCC2)s1 (stereo not given),0.795% (active)
16,O=C(/C=C/c1cccc(Br)c1)c1nc2ccccc2n1Cc1ccc(F)cc1,62.6% (inactive)
17,CC[C@]12C=CCN3CC[C@@]4(c5ccc(OC)cc5N(C)[C@H]4[C@@](O)(C(=O)OC)[C@@H]1OC(=O)CCC[P+](c1ccc(C)cc1)(c1ccc(C)cc1)c1ccc(C)cc1)[C@@H]32,-46.3% (active)
18,O=C(NC([Se])=NC1CCCCC1)c1ccccc1,96.2% (inactive)
19,O=C(/C=C/c1ccc(F)cc1)c1nc2ccccc2n1Cc1ccc(F)cc1,16.2% (inactive)
20,O=C(/C=C/c1ccccc1)c1nc2ccccc2n1Cc1ccc(Br)cc1,3.91% (active)
21,C=CC[Se]C(=O)c1cncc(C(=O)[Se]CC=C)c1,7.42% (active)
22,COc1ccc(OC)c(/C=C/C(=O)c2nc3ccccc3n2Cc2ccc(F)cc2)c1,14.8% (inactive)
23,O=C(/C=C/c1ccc(F)cc1)c1nc2ccccc2n1Cc1ccc(Br)cc1,-4.4% (active)
24,CC[C@]12C=CCN3CC[C@@]4(c5ccc(OC)cc5N(C)[C@H]4[C@@](O)(C(=O)OC)[C@@H]1OC(=O)CCCC[P+](c1ccc(C)cc1)(c1ccc(C)cc1)c1ccc(C)cc1)[C@@H]32,-61.1% (active)
25,CC(C)N=C([Se])NC(=O)c1cccs1,59.4% (inactive)
26,CC1=C(CCC=NNC(N)=O)C2=C(C)C3(CC3)[C@@](C)(O)C(=O)C2=C1,-31.4% (active)
27,Cc1ccc2[nH]c(=S)n(-c3ccc(F)cc3)c(=O)c2c1,106% (inactive)
28,C#CC[Se]C(=O)c1ccc2n[se]nc2c1,89.4% (inactive)
29,CC1=C(COCCOC(=O)c2ccc(S(=O)(=O)F)cc2)C2=C(C)C3(CC3)[C@@](C)(O)C(=O)C2=C1,12.9% (inactive)
30,CC12CCC3(CCC(=O)NCCCNc4ccnc5cc(Cl)ccc45)[C@@](C)(OO[C@]3(C)O1)O2,5.01% (active)
